# Results published in the supplement of paper PMC8728848.
# This excerpt belongs to a sample that is enriched for the strongest signals.
# Key:
# Experiment in all cases: glycan array binding signal (z-score within array); higher = stronger binding
# Conditions in all cases: glycan notation: IUPAC condensed, linker removed
# Fuc(a1-2)Gal(b1-3)GalNAc = molecular target: Fuc(a1-2)Gal(b1-3)GalNAc
# Procedure, shortened: (§1)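 The Consortium for Functional Glycomics database supplied 3228 glycan arrays, of which those lacking an available protein sequence were dropped. The binding signal, a within-array Z-score, was averaged across arrays of the same protein sequence and across linkers. Negative scores can be read as non-binding.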
# [1] = molecular target: Fuc(a1-2)Gal(b1-3)GalNAc(b1-3)Gal(a1-4)Gal(b1-4)Glc
# Procedure, shortened: as §1
# [2] = molecular target: Fuc(a1-2)Gal(b1-4)GlcNAc(b1-3)Gal(b1-4)GlcNAc
# Procedure, shortened: as §1
# Gal(a1-4)Gal(b1-4)Gal = molecular target: Gal(a1-4)Gal(b1-4)Gal
# Procedure, shortened: as §1
# Gal(a1-4)Gal(b1-4)GalNAc = molecular target: Gal(a1-4)Gal(b1-4)GalNAc
# Procedure, shortened: as §1
# [3] = molecular target: Gal(b1-3)GalNAc(b1-3)Gal(b1-4)Glc
# Procedure, shortened: as §1
# Gal(b1-4)Glc6S = molecular target: Gal(b1-4)Glc6S
# Procedure, shortened: as §1
# [4] = molecular target: Gal(b1-4)GlcNAc(b1-3)GalNAc
# Procedure, shortened: as §1
# Gal6S(b1-4)Glc = molecular target: Gal6S(b1-4)Glc
# Procedure, shortened: as §1
# [5] = molecular target: Man(a1-2)Man(a1-2)Man(a1-3)[Man(a1-2)Man(a1-6)[Man(a1-3)]Man(a1-6)]Man(b1-4)GlcNAc(b1-4)GlcNAc
# Procedure, shortened: as §1
# Man(a1-3)[Man(a1-6)]Man = molecular target: Man(a1-3)[Man(a1-6)]Man
# Procedure, shortened: as §1
# [6] = molecular target: Neu5Ac(a2-3)Gal(b1-3)GalNAc6S
# Procedure, shortened: as §1
# [7] = molecular target: Neu5Ac(a2-3)Gal(b1-4)GlcNAc(b1-3)Gal(b1-4)[Fuc(a1-3)]GlcNAc
# Procedure, shortened: as §1
# Neu5Ac(a2-3)GalNAc = molecular target: Neu5Ac(a2-3)GalNAc
# Procedure, shortened: as §1
# [8] = molecular target: Neu5Gc(a2-6)Gal(b1-4)GlcNAc
# Procedure, shortened: as §1
# [9] = molecular target: Fuc(a1-2)Gal6S(b1-4)Glc6S
# Procedure, shortened: as §1
# [10] = molecular target: Fuc(a1-3)[Gal3S(b1-4)]Glc
# Procedure, shortened: as §1
# [11] = molecular target: Fuc(a1-3)[Gal3S(b1-4)]Glc6S
# Procedure, shortened: as §1
# [12] = molecular target: Fuc(a1-3)[Gal3S(b1-4)]GlcNAc6S
# Procedure, shortened: as §1
# Gal(b1-3)Gal = molecular target: Gal(b1-3)Gal
# Procedure, shortened: as §1
# Gal(b1-3)GalNAc = molecular target: Gal(b1-3)GalNAc
# Procedure, shortened: as §1
# Gal3S(b1-4)Glc6S = molecular target: Gal3S(b1-4)Glc6S
# Procedure, shortened: as §1
# Gal3S(b1-4)GlcNAc6S = molecular target: Gal3S(b1-4)GlcNAc6S
# Procedure, shortened: as §1
# Gal3S6S(b1-4)GlcNAc6S = molecular target: Gal3S6S(b1-4)GlcNAc6S
# Procedure, shortened: as §1
# Gal4S6S(b1-4)GlcNAc = molecular target: Gal4S6S(b1-4)GlcNAc
# Procedure, shortened: as §1
# Gal6S(b1-4)Glc6S = molecular target: Gal6S(b1-4)Glc6S
# Procedure, shortened: as §1
# Glc(a1-4)Glc = molecular target: Glc(a1-4)Glc
# Procedure, shortened: as §1
# Glc(a1-6)Glc(a1-6)Glc = molecular target: Glc(a1-6)Glc(a1-6)Glc
# Procedure, shortened: as §1
# [13] = molecular target: GlcNAc(a1-6)Gal(b1-4)GlcNAc
# Procedure, shortened: as §1
# [14] = molecular target: Neu5Ac(a2-3)Gal(b1-3)[Neu5Ac(a2-3)Gal(b1-4)]GlcNAc
# Procedure, shortened: as §1
# [15] = molecular target: Neu5Ac(a2-3)Gal(b1-3)[Neu5Ac(a2-6)]GalNAc
# Procedure, shortened: as §1
# [16] = molecular target: Neu5Ac(a2-3)[GalNAc(b1-4)]Gal(b1-4)GlcNAc
# Procedure, shortened: as §1
# [17] = molecular target: Neu5Ac(a2-6)Gal(b1-4)GlcNAc(b1-3)Gal(b1-4)[Fuc(a1-3)]GlcNAc(b1-3)Gal(b1-4)[Fuc(a1-3)]GlcNAc
# Procedure, shortened: as §1
# [18] = molecular target: Neu5Ac(a2-8)Neu5Ac(a2-3)[GalNAc(b1-4)]Gal(b1-4)Glc
# Procedure, shortened: as §1
binder,measurement,setting,value
"RNase 1 (Bos taurus), P61823 (protein) MALKSLVLLSLLVLVLLLVRVQPSLGKETAAAKFERQHMDSSTSAASSSNYCNQMMKSRNLTKDRCKPVNTFVHESLADVQAVCSQKNVACKNGQTNCYQSYSTMSITDCRETGSSKYPNCAYKTTQANKHIIVACEGNPYVPVHFDASV",glycan array binding signal (z-score),Fuc(a1-2)Gal(b1-3)GalNAc,-0.157
same,glycan array binding signal (z-score),[1],1.93
same,glycan array binding signal (z-score),[2],-0.225
same,glycan array binding signal (z-score),Gal(a1-4)Gal(b1-4)Gal,7.93
same,glycan array binding signal (z-score),Gal(a1-4)Gal(b1-4)GalNAc,8.87
same,glycan array binding signal (z-score),[3],0.641
same,glycan array binding signal (z-score),Gal(b1-4)Glc6S,-0.14
same,glycan array binding signal (z-score),[4],-0.22
same,glycan array binding signal (z-score),Gal6S(b1-4)Glc,-0.073
same,glycan array binding signal (z-score),[5],-0.153
same,glycan array binding signal (z-score),Man(a1-3)[Man(a1-6)]Man,-0.147
same,glycan array binding signal (z-score),[6],-0.195
same,glycan array binding signal (z-score),[7],-0.22
same,glycan array binding signal (z-score),Neu5Ac(a2-3)GalNAc,-0.24
same,glycan array binding signal (z-score),[8],-0.201
"NKp30 (Homo sapiens), O14931 (protein) LWVSQPPEIRTLEGSSAFLPCSFNASQGRLAIGSVTWFRDEVVPGKEVRNGTPEFRGRLAPLASSRFLHDHQAELHIRDVRGHDASIYVCRVEVLGLGVGTGNGTRLVVEKEHPQLG",glycan array binding signal (z-score),Fuc(a1-2)Gal(b1-3)GalNAc,-0.862
same,glycan array binding signal (z-score),[9],2.23
same,glycan array binding signal (z-score),[10],0.441
same,glycan array binding signal (z-score),[11],0.61
same,glycan array binding signal (z-score),[12],0.561
same,glycan array binding signal (z-score),Gal(b1-3)Gal,-0.378
same,glycan array binding signal (z-score),Gal(b1-3)GalNAc,-0.24
same,glycan array binding signal (z-score),[3],-0.43
same,glycan array binding signal (z-score),Gal3S(b1-4)Glc6S,2.3
same,glycan array binding signal (z-score),Gal3S(b1-4)GlcNAc6S,2.56
same,glycan array binding signal (z-score),Gal3S6S(b1-4)GlcNAc6S,2.38
same,glycan array binding signal (z-score),Gal4S6S(b1-4)GlcNAc,2.56
same,glycan array binding signal (z-score),Gal6S(b1-4)Glc6S,2.44
same,glycan array binding signal (z-score),Glc(a1-4)Glc,-0.398
same,glycan array binding signal (z-score),Glc(a1-6)Glc(a1-6)Glc,-0.195
same,glycan array binding signal (z-score),[13],-0.667
same,glycan array binding signal (z-score),[14],0.776
same,glycan array binding signal (z-score),[15],-0.06
same,glycan array binding signal (z-score),[16],-0.354
same,glycan array binding signal (z-score),[17],-0.472
same,glycan array binding signal (z-score),[18],-0.18
